Calls of active or inactive are those of the source.

Assay [1] in a line: small molecules captured by biotinylated probe aFSTL3 – biochemical, small-molecule microarray, fluorescence 635/667, stem cell growth factor project, primary screen (AID 1064).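 Also: measures binding of the biotinylated anti-FSTL3 antibody to printed compounds.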 Conditions: higher = more signal.
The nature of assay [2]: binders from COS7 lysate, DM2A8 probe, primary screen, torsin A project, cell lysate, small-molecule microarray, fluorescence 635/667 (AID 1065). Conditions: higher = more signal, COS7 lysate expressing mutant human TOR1A.
Assay [3] is described as follows: small molecules captured by biotinylated probe aFGF2 – biochemical, small-molecule microarray, fluorescence 635/667, stem cell growth factor project, primary screen (AID 1067).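 Also: measures binding of biotinylated aFGF2 protein to printed compounds on slides; z-score merges feature fluorescence and signal-to-noise across triplicate slides.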 To be noted: higher = more signal.
Assay [4] can be described thus: small molecules captured by biotinylated probe aFGF10 – biochemical, small-molecule microarray, fluorescence 635/667, stem cell growth factor project, primary screen (AID 1071).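 Also: score merges 667 nm spot intensity and signal to noise from triplicate slides.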 To be noted: higher = more signal.
Assay [5] has as its target Neurogenic locus notch homolog protein 2 (Homo sapiens) (UniProt Q04721). Description: small molecules binding Notch2 protein – biochemical, small-molecule microarray, 635 nm fluorescence, stem cell growth factors, primary screen (AID 1073). Conditions: higher = more signal.
In assay [6] the target is Pro-neuregulin-1, membrane-bound isoform (Homo sapiens) (UniProt Q02297). Description: small molecules binding neuregulin-1 protein – biochemical, small-molecule microarray, fluorescence 635/667, psychiatric disease protein project, primary screen (AID 1075).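 Also: score combines 667 nm spot fluorescence with signal to noise.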 To be noted: NRG1 binding, 635 nm fluorescence, higher = more signal.
Assay [7] deals with Neuregulin-1 EGF-like domain. The assay is described as follows: small molecules binding NRG1 EGF domain – biochemical, small-molecule microarray, 635 nm fluorescence, primary screen (AID 1081).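 Also: binding of the protein to compounds printed on small-molecule microarray slides.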 To be noted: higher = more signal.
Assay [8] is described as follows: FRG1 expression reporter modulators in myotubes – cell-based, C2C12 myotubes, firefly/Renilla luciferase, luminescence, FRG1 inhibition for FSHD, primary screen (AID 1084). To be noted: FRG1 promoter luciferase, higher = more signal, called active from +8 up or from −8 down.
Assay [9] is described as follows: small molecules captured by biotinylated probe aFST – biochemical, small-molecule microarray, fluorescence 635/667, stem cell growth factor project, primary screen (AID 1086).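 Also: score merges 667 nm fluorescence with signal-to-noise of each printed compound spot.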 Conditions: higher = more signal.
Assay [10] in a line: binders of probe aHhip on microarray, primary screen, stem cell growth factor project, biochemical, small-molecule microarray, fluorescence 635/667 (AID 1087).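 Also: score merges spot fluorescence at 667nm with spot signal to noise ratio.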 To be noted: higher = more signal.

Sequence of Neurogenic locus notch homolog protein 2 (Homo sapiens) (Q04721 whole entry, looked up, canonical isoform): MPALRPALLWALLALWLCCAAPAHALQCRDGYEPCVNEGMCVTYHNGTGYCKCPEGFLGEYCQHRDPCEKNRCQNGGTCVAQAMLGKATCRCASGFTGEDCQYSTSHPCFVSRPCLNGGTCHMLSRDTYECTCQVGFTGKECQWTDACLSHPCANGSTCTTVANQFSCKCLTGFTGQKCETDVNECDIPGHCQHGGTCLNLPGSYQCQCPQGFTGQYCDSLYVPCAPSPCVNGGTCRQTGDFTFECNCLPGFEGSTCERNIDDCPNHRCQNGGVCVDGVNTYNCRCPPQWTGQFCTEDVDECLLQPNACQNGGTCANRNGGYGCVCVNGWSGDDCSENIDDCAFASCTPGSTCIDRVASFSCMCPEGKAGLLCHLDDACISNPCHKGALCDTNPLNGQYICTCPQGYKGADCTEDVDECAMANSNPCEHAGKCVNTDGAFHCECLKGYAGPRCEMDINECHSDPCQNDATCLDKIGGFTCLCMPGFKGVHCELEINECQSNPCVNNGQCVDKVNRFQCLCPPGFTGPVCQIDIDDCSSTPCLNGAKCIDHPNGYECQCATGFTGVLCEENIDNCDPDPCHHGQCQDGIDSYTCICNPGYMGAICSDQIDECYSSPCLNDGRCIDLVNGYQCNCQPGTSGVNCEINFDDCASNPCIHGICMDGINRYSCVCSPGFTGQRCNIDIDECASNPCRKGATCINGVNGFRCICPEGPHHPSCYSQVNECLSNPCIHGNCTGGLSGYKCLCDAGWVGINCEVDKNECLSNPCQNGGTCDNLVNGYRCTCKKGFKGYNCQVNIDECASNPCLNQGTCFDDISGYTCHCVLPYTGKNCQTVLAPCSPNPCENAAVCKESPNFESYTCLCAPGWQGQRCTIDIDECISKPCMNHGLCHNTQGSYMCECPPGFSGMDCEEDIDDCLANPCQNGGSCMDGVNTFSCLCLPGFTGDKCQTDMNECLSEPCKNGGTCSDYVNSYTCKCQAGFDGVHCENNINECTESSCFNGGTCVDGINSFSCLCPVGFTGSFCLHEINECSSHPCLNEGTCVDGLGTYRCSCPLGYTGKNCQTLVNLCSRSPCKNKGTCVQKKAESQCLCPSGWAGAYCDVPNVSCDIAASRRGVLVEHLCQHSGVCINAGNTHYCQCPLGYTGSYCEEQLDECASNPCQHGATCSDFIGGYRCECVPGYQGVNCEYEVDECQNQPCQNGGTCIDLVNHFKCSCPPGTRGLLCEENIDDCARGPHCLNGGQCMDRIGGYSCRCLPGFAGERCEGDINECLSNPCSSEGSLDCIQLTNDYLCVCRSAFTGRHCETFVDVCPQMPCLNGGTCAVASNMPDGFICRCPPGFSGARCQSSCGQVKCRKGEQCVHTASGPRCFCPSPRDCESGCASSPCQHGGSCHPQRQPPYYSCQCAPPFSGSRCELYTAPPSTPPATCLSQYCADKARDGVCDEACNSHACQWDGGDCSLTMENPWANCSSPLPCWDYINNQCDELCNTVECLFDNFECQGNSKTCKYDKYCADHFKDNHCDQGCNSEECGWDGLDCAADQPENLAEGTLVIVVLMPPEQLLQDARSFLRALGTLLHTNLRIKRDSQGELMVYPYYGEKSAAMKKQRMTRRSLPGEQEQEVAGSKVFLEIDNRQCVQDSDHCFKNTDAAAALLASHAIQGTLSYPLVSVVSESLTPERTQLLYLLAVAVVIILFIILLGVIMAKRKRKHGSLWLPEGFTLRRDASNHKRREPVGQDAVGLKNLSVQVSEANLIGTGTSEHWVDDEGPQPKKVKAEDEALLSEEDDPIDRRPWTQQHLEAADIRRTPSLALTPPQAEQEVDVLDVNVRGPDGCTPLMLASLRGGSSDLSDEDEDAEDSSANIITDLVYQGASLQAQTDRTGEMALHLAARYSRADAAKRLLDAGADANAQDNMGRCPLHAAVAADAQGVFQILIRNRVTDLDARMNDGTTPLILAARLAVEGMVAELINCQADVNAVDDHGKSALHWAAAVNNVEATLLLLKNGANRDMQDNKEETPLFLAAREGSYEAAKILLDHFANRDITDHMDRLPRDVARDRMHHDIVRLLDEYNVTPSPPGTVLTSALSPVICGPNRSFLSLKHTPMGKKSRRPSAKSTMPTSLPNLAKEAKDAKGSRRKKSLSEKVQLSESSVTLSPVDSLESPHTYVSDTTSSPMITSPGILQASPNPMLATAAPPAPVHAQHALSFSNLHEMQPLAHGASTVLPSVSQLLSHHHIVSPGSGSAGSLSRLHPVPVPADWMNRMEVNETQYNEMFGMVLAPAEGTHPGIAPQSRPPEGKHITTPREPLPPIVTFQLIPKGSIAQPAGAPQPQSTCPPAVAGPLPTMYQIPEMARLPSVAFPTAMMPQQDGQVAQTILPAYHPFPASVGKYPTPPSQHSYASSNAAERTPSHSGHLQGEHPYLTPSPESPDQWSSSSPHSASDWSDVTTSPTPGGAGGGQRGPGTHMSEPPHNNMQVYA
Sequence of Pro-neuregulin-1, membrane-bound isoform (Homo sapiens) (Q02297 whole entry, looked up, the tested form may be a part, canonical isoform): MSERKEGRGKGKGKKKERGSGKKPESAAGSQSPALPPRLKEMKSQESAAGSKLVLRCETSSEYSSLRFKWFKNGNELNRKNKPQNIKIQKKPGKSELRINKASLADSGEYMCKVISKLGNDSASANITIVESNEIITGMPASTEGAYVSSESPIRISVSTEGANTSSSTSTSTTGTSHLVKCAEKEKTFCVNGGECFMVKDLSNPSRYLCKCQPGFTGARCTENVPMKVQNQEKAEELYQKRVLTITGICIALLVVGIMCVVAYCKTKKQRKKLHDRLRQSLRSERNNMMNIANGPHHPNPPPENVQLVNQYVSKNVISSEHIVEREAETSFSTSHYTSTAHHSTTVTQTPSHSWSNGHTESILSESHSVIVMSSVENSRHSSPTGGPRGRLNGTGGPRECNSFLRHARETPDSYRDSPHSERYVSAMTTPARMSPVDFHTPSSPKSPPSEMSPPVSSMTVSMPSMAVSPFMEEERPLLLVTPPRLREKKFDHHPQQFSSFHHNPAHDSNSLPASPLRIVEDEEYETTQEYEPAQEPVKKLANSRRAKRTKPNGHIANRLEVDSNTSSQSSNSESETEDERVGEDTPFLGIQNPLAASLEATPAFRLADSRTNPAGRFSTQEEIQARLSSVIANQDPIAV

On to `COC(=O)[C@H](Cc1ccccc1)NC(=O)[C@@H](C)CO`, for which the composite z-score in [1] is 0.503; in assay [2], 0.482; in [3], -0.0105; in [4] it was 0.417; in [5] it was 0.458; in [6], -0.35. Also, the composite z-score in [7] is 0.867; in [9], 0.53; in [10], -0.0672. In addition, the z-score in assay [8] is 0.313 (inactive).

`COC(=O)[C@H](C)NC(=O)CCC1CC(OC(=O)NCc2cccc3ccccc23)CC2(CCCC(COC(=O)NCCC(C)C)O2)O1` (stereo not given in full): the composite z-score in [1] is -0.478; in assay [2] it was 0.151; in assay [3], -0.167; in assay [4] it was 0.0257; in assay [5], 0.0502; in [6], 0.543. The composite z-score is 1.02 in assay [7], 0.0638 in assay [9] and -0.264 in [10]. In addition, the z-score in assay [8] is 1.5 (inactive).

As to `COC(=O)[C@H](C)NC(=O)CC=C[C@@H](C)[C@@H]1C=C[C@H](O)[C@@H](CO)O1`, the composite z-score in assay [1] is -0.636; in assay [2] it was 0.677; in assay [3], -0.134; in assay [4], 0.538; in assay [5], 0.0931; in [6], -0.419. Also, the composite z-score in [7] was 0.655; in assay [9] it was 0.258; in assay [10] it was -0.0645. Moreover, the z-score in [8] is 0.439 (inactive).

Take `CC(CCC(=O)OC[C@H]1O[C@H](C#Cc2ccccc2)C=C[C@@H]1Oc1ccc(C)cc1)=NO[C@@H](C)c1cc(-c2c(C)cc(C)cc2C)no1`: the composite z-score is -0.0913 in [1]; -1.14 in assay [2]; -0.144 in assay [3]; -0.558 in [4]; -1.58 in assay [5]; 0.122 in [6]. Moreover, the composite z-score in [7] is -0.525; in assay [9], -0.213; in assay [10] it was 0.312. In assay [8], the z-score is 0.87 (inactive).

With `CC(CCC(=O)OC[C@H]1O[C@H](C#Cc2ccccc2)C=C[C@@H]1Oc1ccc(C)cc1)=NO[C@H](C)c1cn([C@@H]2COC[C@H]2O)nn1`, the composite z-score in assay [1] is -0.484; in assay [2] it was 0.522; in [3] it was -0.148; in assay [4] it was 0.0898; in assay [5], -0.31; in assay [6], -0.0103. Besides, the composite z-score in assay [7] was 0.452; in assay [9], -0.0115; in assay [10] it was -0.134. Also, in [8], the z-score was -1.03 (inactive).

On to `O=C1C[C@@H](O)[C@@H](O)[C@@H]2[C@@H]3C(=O)N(c4ccc(F)cc4F)C(=O)[C@@H]3CC[C@H]12`, for which the composite z-score is -0.517 in assay [1]; 0.248 in [2]; -0.1 in assay [3]; 0.648 in [4]; 0.601 in [5]; 0.0794 in assay [6]. The composite z-score amounted to 0.354 in assay [7], 0.201 in assay [9] and 0.0373 in [10]. The z-score in [8] is -0.536 (inactive).

For the compound `C=CC[C@@H]1C=C[C@H](ON=C(C)CCN2CCCc3nc(C)c(C)cc32)[C@@H](CO)O1`, the composite z-score in assay [1] is 0.886; in assay [2], 1.26; in assay [3], 0.208; in assay [4] it was 0.435; in assay [5] it was 0.945; in assay [6], -0.387. Moreover, the results for the composite z-score in [7], in assay [9] and in assay [10] were 0.83, 1.48 and 1.31, respectively. In addition, in [8], the z-score is 1.67 (inactive).

Consider `CSCC[C@@H]1NC(=O)CC=C[C@@H](C)COC(=O)[C@H](C)COC1=O`, for which the composite z-score was -1.1 in assay [1]; 2.81 in [2]; -0.355 in assay [3]; -1.11 in [4]; -0.979 in assay [5]; -1.94 in assay [6]. Further, the composite z-score in assay [7] is -0.169; in assay [9] it was -0.242; in [10] it was 0.487. The z-score in assay [8] was -1.13 (inactive).

Regarding `CC(C)=NOC(C)CN1CCCc2nc(C)c(C)cc21` (stereo not given), the composite z-score in assay [1] is -0.39; in assay [2], -0.184; in [3] it was -0.0408; in assay [4], 0.897; in [5] it was 0.652; in assay [6], 0.702. The composite z-score in assay [7] was 0.61; in assay [9] it was 0.17; in assay [10], -0.201. Further, in assay [8], the z-score is 0.833 (inactive).

As for `C#CCCCON=C1[C@H]2CCn3c(=O)n(Cc4cc5c(cc4Cl)OCO5)c(=O)n3[C@H]2[C@H](O)[C@@H]2O[C@H]12`, the composite z-score is -0.652 in assay [1]; 0.203 in assay [2]; -0.108 in [3]; 0.365 in assay [4]; 0.63 in assay [5]; 0.113 in assay [6]. In addition, the composite z-score is 0.107 in assay [7], 0.241 in [9] and -0.0645 in [10]. Besides, in assay [8], the z-score is -0.12 (inactive).

In the case of `COCOc1ccc(Br)cc1C(=O)C=Cc1ccc2c(c1)OCO2`, the composite z-score in assay [1] is -0.289; in assay [2], 0.738; in assay [3] it was -0.0878; in assay [4], 0.313; in assay [5] it was 0.315; in [6], -0.302. In addition, the composite z-score in assay [7] was -0.645; in [9], 0.13; in assay [10], -0.226. For the same compound, the z-score in assay [8] is -2.06 (inactive).

As to `CC1(C)O[C@H]2OC([C@H](O)CON3C(=O)c4ccccc4C3=O)[C@H](O)[C@H]2O1` (stereo not given in full), the composite z-score is -0.437 in assay [1]; -0.0068 in assay [2]; -0.175 in assay [3]; 0.0685 in assay [4]; 0.335 in assay [5]; 0.166 in assay [6]. Further, the composite z-score in assay [7] is 0.0939; in assay [9] it was 0.169; in [10], -0.374. In addition, in assay [8], the z-score is 0.516 (inactive).

Turning to `COc1cccc([C@H]2Oc3ccc(OC)cc3C(=NO[C@@H](C)c3cc(-c4c(C)cc(C)cc4C)no3)[C@@H]2O)c1`, the composite z-score was 2.15 in assay [1]; -0.187 in assay [2]; -0.238 in [3]; -1.44 in [4]; -2.2 in assay [5]; -0.144 in assay [6]. In addition, the composite z-score in assay [7] is -0.393; in [9] it was -0.391; in assay [10], -0.45. Besides, in [8], the z-score was -3.59 (inactive).

For the compound `CCOC(=O)[C@H](Cc1ccccc1)NC(=O)CCC1CC(OC(=O)NCc2cccc3ccccc23)CC2(CCCC(COC(=O)NCC3CCCCC3)O2)O1` (stereo not given in full), the composite z-score in [1] was -0.421; in [2], 0.979; in assay [3], -0.154; in assay [4], 0.183; in [5], 0.595; in assay [6] it was 0.619. For the same compound, the composite z-score in [7] came to 0.994; in assay [9] it was 0.253; in assay [10], 0.102. For the same compound, the z-score in assay [8] is 0.0184 (inactive).

Take `CCOC(=O)CCN1C(=O)[C@H]2[C@H]3[C@H](O)[C@H](O)CC(=NOCC(C)C)[C@@H]3CC[C@H]2C1=O`: the composite z-score is -0.784 in assay [1]; 1.88 in assay [2]; -0.234 in assay [3]; -1.05 in assay [4]; -0.567 in assay [5]; -0.849 in assay [6]. For the same compound, the composite z-score is 0.296 in [7], -0.595 in assay [9] and -0.0994 in assay [10]. Also, the z-score in [8] is -0.398 (inactive).

In the case of `COc1ccc(COC(=O)NN=C2C[C@@H](O)[C@@H](O)[C@@H]3[C@@H]4C(=O)N([C@@H](C)c5ccccc5)C(=O)[C@@H]4CC[C@@H]23)cc1`, the composite z-score was -0.513 in assay [1]; 0.419 in [2]; -0.114 in assay [3]; 0.042 in assay [4]; 0.199 in assay [5]; 0.0605 in assay [6]. For the same compound, the composite z-score is -0.38 in [7], 0.275 in assay [9] and -0.0994 in [10]. For the same compound, in assay [8], the z-score is 0.497 (inactive).

In the case of `O=C(NN=C1C[C@@H](O)[C@@H](O)[C@@H]2[C@@H]3C(=O)N(Cc4ccc5c(c4)OCO5)C(=O)[C@@H]3CC[C@@H]12)OCc1ccccc1`, the composite z-score in [1] is 0.595; in assay [2] it was -0.183; in [3] it was -0.0467; in [4] it was 0.107; in [5] it was 0.133; in assay [6], 0.022. Besides, the composite z-score is -0.17 in assay [7], 0.312 in assay [9] and -0.134 in assay [10]. For the same compound, the z-score in [8] is 1.78 (inactive).

The values above are taken from PubChem BioAssay.
